RAD54 inh: blocks human RAD54 Holliday junction branch migration; AID 602329; inhibition, % at 10.4 µM; FAM/BHQ fluorescence; 360,000 compounds, 0.14% hits;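 active = mean normalized replicate activity at least 40 and at least half of replicates scoring 40 or more; inconclusive = only one of the two criteria met; inactive = mean below 40 and under half of replicates reaching 40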;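 note: inhibitors cause a drop in the FAM fluorescence signal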
RAD52 anneal inh: RAD52 (human) annealing inhibition; P43351; recombinant RAD52 DNA annealing, FRET fluorescence; inhibition, % at 18.7 µM; 360,000 compounds, 0.46% hits; AID 651710;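 active = every replicate showing at least 50% inhibition; inconclusive = mean inhibition at least 50% but not in every replicate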
dFosB act: activators of mouse delta FosB homodimer; activation, % at 25 µM; 340,000 compounds, 0.99% hits; P13346; purified delta FosB, TAMRA-CDK5 oligo fluorescence polarization; percent of positive-control signal above neutral wells;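 active = mean activation above about 17%, with every replicate also reaching it, limit read from the data, passing the limit was not always enough; inconclusive = only one of the two conditions met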
Target sequence (P13346 whole entry, looked up): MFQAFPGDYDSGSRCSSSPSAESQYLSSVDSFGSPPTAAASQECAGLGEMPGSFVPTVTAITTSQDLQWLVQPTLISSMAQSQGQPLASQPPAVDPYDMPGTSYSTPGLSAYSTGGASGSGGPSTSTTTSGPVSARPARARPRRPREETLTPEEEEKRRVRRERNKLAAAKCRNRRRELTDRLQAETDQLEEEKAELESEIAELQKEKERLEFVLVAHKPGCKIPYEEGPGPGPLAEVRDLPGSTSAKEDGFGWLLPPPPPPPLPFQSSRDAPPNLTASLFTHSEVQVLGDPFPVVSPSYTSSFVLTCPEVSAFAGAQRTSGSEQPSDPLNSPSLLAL
AF4-AF9 inh: MLL-AF4/AF9 protein interaction inhibition; 350,000 compounds, 0.47% hits; AlphaScreen, biotin-AF4 peptide binding to FLAG-AF9; inhibition, % at 10 µM; P42568;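 active = every replicate reaching a set inhibition limit, whatever the replicate mean, cut at about 25% in these data; inconclusive = mean inhibition reaches that limit but some replicates miss it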
GSIS activator: primary screen for activators of insulin secretion dependent on glucose, INS-1E cells, GLuc reporter luminescence | 370,000 compounds, 0.61% hits | activation, % at 16.6 µM | INS-1E GLuc reporter insulin secretion, 2-3 h | AID 743287;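 active = lowest replicate activation of at least 40%, so every replicate reaches that level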
DENV2 CPE: DENV2-induced cell death inhibition. DENV2-infected cells, cytopathic effect rescue, plate reader. CPE inhibition, % at 9.99 µM. 350,000 compounds, 1.7% hits. AID 651640; in the data active = CPE inhibition above about 20%, passing the limit was not always enough; inconclusive = no clear call, values can overlap the other calls; tested in BHK-21 cells
Hits are given with their value; - = inactive; ? = inconclusive; . = no result shown; ! = not active in a repeat. Only some compounds are listed: those with a hit (about 3.1% of all), similar ones and a draw of the others.

SMILES	RAD54 inh	RAD52 anneal inh	dFosB act	AF4-AF9 inh	GSIS activator	DENV2 CPE
Nc1nc(SCC(=O)Nc2ccc([N+](=O)[O-])cc2)[nH]c(=O)c1NC(=O)c1ccc(Br)o1	-	-	-	-	-	20
COc1ccccc1CNC(=O)C[C@H]1C[C@H]2c3cc(N(C)C)ccc3O[C@H]2[C@@H](CO)O1	-	-	.	-	-	-
O=C(/C=C/c1ccc(Br)cc1)c1ccc(NC(=O)c2ccco2)cc1	-	.	-	.	114	.
COc1ccc2nc(NC(=O)CC3Oc4ccccc4NC3=O)sc2c1 (stereo not drawn)	-	-	-	-	-	-
O=C(CSCc1ccccc1)Nc1ccccc1C(=O)Nc1ccc(C(=O)O)cc1	-	-	-	-	-	32
C[C@@H]1CN([C@@H](C)CO)C(=O)c2cccc(NC(=O)C3CCOCC3)c2O[C@@H]1CN(C)Cc1ccccc1	-	-	.	-	-	-
CC(=O)N1[C@H](CO)[C@H](c2ccccc2)[C@H]1CN(C)C(=O)c1ccccc1F	-	-	.	-	-	-
CN(C)CC(=O)N[C@@H]1CC[C@H](CCn2cc(C3CC3)nn2)O[C@@H]1CO	-	-	.	-	-	-
C[C@H](CO)N1C[C@H](C)[C@H](CN(C)C(=O)Nc2ccc3c(c2)OCO3)Oc2c(NC(=O)Nc3ccc(C(F)(F)F)cc3)cccc2C1=O	-	.	.	.	-	-
CCS(=O)(=O)NCC[C@@H]1CC[C@@H](NC(=O)C2CCCC2)[C@@H](CO)O1	-	-	.	-	-	.
CN(C)C(=O)c1cccc(-c2ccc(C3[C@H]4CNC[C@@H]3N4Cc3cc(F)ccc3F)cc2)c1 (stereo partly drawn)	.	-	.	-	-	81.5!
Cn1ccc2c(N3CCCC3)cc3c(c21)C1CCC3C1 (stereo not drawn)	-	-	.	30	-	?
O=C1CN(Cc2ccccc2)C[C@H]2[C@H](c3ccc(Br)cc3)[C@H](CO)N12	.	-	.	-	-	-
Cc1cc(Br)c2c(c1)C1(OCCO1)C(=O)N2	-	-	-	-	41	-
C#CCNC(=O)C[C@@H]1C[C@@]2(C(=O)OC)CCCCC=C2N(Cc2cccc3ccccc23)C1=O	.	-	.	-	-	90.0
CCS(=O)(=O)N1CCC(C(=O)NCc2ccc3c(c2)OCO3)CC1	.	-	-	-	-	-
O=C(O)c1cc([N+](=O)[O-])ccc1Nc1ccccc1	-	-	-	28	-	-
C[C@H](CO)N1C[C@H](C)[C@@H](CN(C)CC2CC2)Oc2ccc(NC(=O)Cc3cn(C)c4ccccc34)cc2CC1=O	-	-	.	-	-	-
CC1(OC(=O)CCc2ccccc2)C(=O)C=C2C=C(c3ccc(C#N)cc3)N(c3ccccc3)C=C2C1=O (stereo not drawn)	-	-	-	-	.	41
COc1ccc(CN(C)C[C@@H]2Oc3ccc(NC(=O)Nc4ccc5c(c4)OCO5)cc3C(=O)N([C@H](C)CO)C[C@H]2C)cc1	66.8	-	.	-	-	-
COc1ccc(NC(=O)Nc2ccc3c(c2)CC(=O)N([C@@H](C)CO)C[C@H](C)[C@@H](CN(C)C(=O)Nc2ccc4c(c2)OCO4)O3)cc1	-	-	.	-	-	-
C[C@@H]1CN([C@@H](C)CO)C(=O)c2cc(C#Cc3ccccc3F)cnc2O[C@H]1CN(C)S(=O)(=O)c1ccccc1F	-	-	.	-	-	35
C[C@H](CO)N1C[C@H](C)[C@H](CN(C)C(=O)Nc2cccc(F)c2)OCc2ccccc2-c2ccccc2C1=O	-	-	.	-	-	-
CC(C)CC#Cc1ccc2c(c1)O[C@@H](CN(C)Cc1cccc(F)c1)[C@H](C)CN([C@@H](C)CO)S2(=O)=O	-	-	.	-	95	-
CCC(=O)Nc1ccc(N2CCCCC2)cc1	-	.	-	.	-	.
SMILES	RAD54 inh	RAD52 anneal inh	dFosB act	AF4-AF9 inh	GSIS activator	DENV2 CPE
COc1ccc(NC(=O)Nc2ccc3c(c2)C(=O)N([C@H](C)CO)C[C@H](C)[C@@H](CN(C)Cc2ccccc2)OCCCC[C@@H](C)O3)cc1	-	-	.	-	-	-
COC(=O)C1=C(C)N(Cc2ccccc2C(F)(F)F)C(=NCc2ccc(OC)cc2)NC1c1ccc(Cl)cc1 (stereo not drawn)	.	-	.	.	87	-
C[C@@H]1CN([C@H](C)CO)C(=O)c2cc(N(C)C)ccc2O[C@H]1CN(C)Cc1ccncc1	-	-	.	-	-	-
C[C@H]1CN([C@@H](C)CO)C(=O)c2cccc(NC(=O)Nc3ccccc3)c2O[C@H]1CN(C)C(=O)NC1CCCCC1	-	-	.	-	-	-
N#Cc1cccc(NC(=O)COC(=O)c2ccccc2Sc2ccccc2C#N)c1	-	-	-	-	-	-
CC(C)Cn1c2c(c(=O)[nH]c1=O)C(C(F)(F)F)(C(F)(F)F)N=C(CCC1CCCCC1)N2	-	.	-	.	54	.
O=S(=O)(NCc1ccccc1)c1ccc(S(=O)(=O)N2CCCCC2)cc1	-	.	-	.	49.5	.
O=C(NCc1ccccc1)[C@H]1N[C@H]2c3cccc(=O)n3C[C@H]2[C@@H]1CO	-	-	.	-	-	-
COc1ccc2c3c(n(C)c2c1)[C@H](CO)NCC31CN(CC2CC2)C1	.	62	.	-	-	-
NC[C@@H]1O[C@H](C23CC4CC(CC(C4)C2)C3)Cc2c1ccc(O)c2O	-	-	-	47	.	-
COc1ccc2c3c([nH]c2c1)[C@H](CO)N(C(=O)CN(C)C)CC31CN(Cc2ccccc2)C1	.	55	.	-	-	-
O=C(C[C@@H]1C=C[C@@H](NC(=O)c2ccncc2)[C@H](CO)O1)Nc1ccccc1	.	-	.	-	-	35
